# Test results published in the supplement of paper PMC6555819.
# Experiments:
# Test in all cases: PBM binding z-score (relative to random genomic background probes); higher = stronger binding; sequences stand for … in GC…GCGATTGACAGCGTAGAATGAAGG
# [1] = tested on: RARb homodimer (NR concentration 270 nM)
# Outline: (§1)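 Each nuclear receptor dimer, without ligand, was incubated for 1 h on custom Agilent 4×180K protein-binding microarrays. Binding was detected with antibodies against each partner (one per run), and scanned fluorescence was regression-normalized. The binding z-scores are referenced to random human genomic background probes.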
# [2] = tested on: RARg:RXRa (NR concentration 270 nM, RXRa partner concentration 90 nM)
# Outline: as §1
# [3] = tested on: RARg homodimer (NR concentration 270 nM)
# Outline: as §1
# [4] = tested on: RXRa DBDmut IVT, anti-RXR (DBD mutation: RXRa K156A/R161A, NR concentration 90 nM)
# Outline: as §1
# [5] = tested on: RXRa homodimer (NR concentration 180 nM)
# Outline: as §1
# [6] = tested on: THRa:RXRa (NR concentration 90 nM, RXRa partner concentration 90 nM)
# Outline: as §1
# [7] = tested on: THRa homodimer (NR concentration 90 nM)
# Outline: as §1
# [8] = tested on: VDR homodimer (NR concentration 270 nM)
# Outline: as §1
Sequence,PBM binding z-score [1],PBM binding z-score [2],PBM binding z-score [3],PBM binding z-score [4],PBM binding z-score [5],PBM binding z-score [6],PBM binding z-score [7],PBM binding z-score [8]
ATACGTAGGTTAGGGTCATTCAGAAAGTAGGGAA,3.19,4.12,3.37,2.35,5.33,4.07,2.92,3.67
TCGAGTAGGTTACGGGGGCACTCAGGGATGAAGA,2.3,3.39,2.3,1.2,2.84,3.4,1.09,1.68
CGCACTAGGTCAAAGGACAGTGAAAGGCGACGTA,3.01,4.03,4.5,1.95,2.87,2.68,0.793,0.314
CTAACTAGGTCAAGGTCAAAGTCGGTTTGTGCCA,5.03,5.89,6.45,3.03,5.12,4.19,3.77,3.88
AGCTCTAGGTAAAAGTTCAGTGAATCCCGAGGAT,2.44,1.57,1.62,0.637,1.46,1.14,0.029,1.69
CTATGTAGGTGAAGGGGGTCATTCAGTTTGAAAG,3.79,4.75,3.55,2.11,5.63,3.88,1.67,5.55
CCTGCTAGTTCAATGGTCAGCTAAAGCAGCTCGC,1.18,0.412,0.679,2.42,0.154,0.222,-0.395,0.706
CCGAGTAGGTTAAGAGGGGGCATTCAGTGCGAAT,2.25,2.76,2.49,2.04,1.76,3.73,0.843,4.02
CGAACTAGGTCACCAGGACAGTAAAGAGGTTGGA,3.58,4.57,5.2,1.79,3.38,3.29,1.86,0.977
CAAAGTAGGTCACGAAAGGTCAAAGTCGAATGAC,6.1,8.06,8.76,2.36,8.62,4.95,1.49,3.31
TCGAGTAGGTTACGGGGGAATTCAGGGATGAAGA,1.1,1.42,1.05,0.995,1.37,1.93,0.716,0.477
TCATATAGGTTAAGGTGAAAGTCGAACGATATGA,1.66,2.3,2.08,0.797,2.45,3.33,2.71,0.253
CGAACTATGTCAAAGGACAGTGAAAGGCGACGTA,1.14,1.08,1.39,-0.18,0.00503,0.122,-0.538,-0.0132
ACTAGTTGGTCAGCTGGGGTCACACACAATTCGG,4.07,4.45,3.92,1.28,5.58,4.71,3.54,3.33
TCGCGTAGGTTACGGGGGCATTCAGGGATGAAGA,2.37,3.63,2.87,1.99,3.08,3.93,1.5,2.44
ACAGACAGGTGAGTGAAGGTCACTCAGCTGGACG,3.64,3.32,3.72,-0.197,2.89,3.41,0.198,0.819
GGAACGGGGGCATTCGAGTTGATAGCATGGCGAT,1.62,2.68,2.39,3.78,2.47,4.15,1.09,4.57
ATATGTAGGTTAGGGACATTCAGAAAGTAGGGAA,1.11,0.67,1.27,0.8,0.406,2.32,1.51,0.36
TAGCCTAGGTCATTGTGCCAGTATAGTACGCATC,2.7,3.4,3.77,1.9,2.17,2.61,1.03,1.2
ATATGGAGGTTAGCTGGGGTCATTCAGACTAGGC,4.32,4.94,3.85,2.22,6.26,5.44,3.66,5.52
CGAACTAGGTCAAAGGACGGTGAAAGGCGACGTA,2.59,3.97,4.3,1.49,2.68,2.3,-0.112,-0.106
ATATGTTGGTTAGGGTCATTCAGAAAGTAGGGAA,3.19,3.79,2.71,2.64,5.05,4.08,3.71,4.01
CGTACTAGGTCAAAGGACAGTGAAAGGCGACGTA,2.87,4.02,4.76,1.91,3.01,2.51,0.4,0.647
TAGCCTCGGTCATTGGGCCAGTATAGTACGCATC,1.53,1.54,2.62,-0.363,0.223,0.029,-0.772,-0.289
TCATATAGGTGAAAGGTGAAAGTCGGTGTGGTAA,2.31,3.45,1.46,2,4.53,2.15,0.384,0.0995
TCGAGAAGGTTACGGGGGCATTCAGGGATGAAGA,3.05,4.33,3.04,2.36,4.23,4.21,1.42,3.33

Sequence,PBM binding z-score [1],PBM binding z-score [2],PBM binding z-score [3],PBM binding z-score [4],PBM binding z-score [5],PBM binding z-score [6],PBM binding z-score [7],PBM binding z-score [8]
GCTTCCGGGTCAAAGGTTATAGCATGAATAGAAT,2.99,6.81,4.53,2.8,9.29,4.61,1.46,2.25
CCTACTGGGCCAAAGGTCAGTGATTCCAATGCTC,4.33,4.71,4.48,-0.00245,4.48,2.35,0.381,0.516
CTGTGTAGGTTAAGGGGGTCATTCAGTTTGAAAG,4.19,5.13,4.04,2.68,5.91,3.89,2.98,5.36
AATTCAGGGTCACTAGGCCAGAGTAGGTACGAAT,3.83,6.06,5.56,3.39,6.68,4,1.78,2.97
CGTCCAAGGTCAAAGGTCAGTAAAGAGATGACGG,5.42,8.65,8.13,3.88,10.4,4.82,2.37,3.52
TCGAGTAGGTTACGGGGGCATACAGGGATGAAGA,2.05,3.68,2.84,1.44,3.07,3.53,1.18,2.83
CGCACTAGGTCATTGACAGGACAGTGAATAGTAA,2.68,4.77,4.46,2.35,2.57,2.91,1.16,1.54
CGTCAAAGTTCAACTAATGTAACGTAAAGCACGC,3.96,5.66,6.9,4.76,4.75,3.31,0.305,4.13
CCGAGTAGGTTACGAGGGGGCATTCAATGCGAAT,1.91,3.12,2.47,1.05,2.2,3.78,0.33,2.09
GATACAGGGTCAAGGCCAGAATACGCGTATTGAT,3.49,5.5,4.93,2.08,5.95,3.62,1.21,1.6
CGAACTAGGTCAAAGGACAGTGACAGGCGACGTA,3.39,4.39,5.1,1.78,3.89,2.69,0.589,0.435
CCGAGTAGGTTATGAGGGGGCATTCAGTGCGAAT,2.32,2.98,2.83,1.66,1.95,3.88,1.86,3.74
AATACAGGGTCACTAGGTCAGAGTAGGTACGAAT,4.58,6.39,6.22,2.99,6.66,3.92,2.23,3.55
CGAACTAGGTCACCAGGACAGGGAAGAGGTTGGA,3.18,4.35,4.97,1.23,2.96,3.26,1.9,0.549
CGAACCAGGTCAAAGGACAGTGAAAGGCGACGTA,2.94,4.32,4.33,2.36,3.81,3.21,1.24,1.15
CGAACTAGGACACCAGGACAGTGAAGAGGTTGGA,0.545,0.367,0.797,0.0708,0.0879,1.83,1.24,0.472
ATCGAAAGGTCGAAGGTGACTATACCCACCCGAA,2.48,4.16,3.63,1.17,4.99,2.33,0.209,0.592
ATCGAAAGGTCGAAGGTGAGTCTACCCACCCGAA,2.48,4.41,3.67,0.805,5.11,2.24,-0.0307,0.891
CAAACTAGGTCACGAAAGGTCAAAATCGAATGAC,5.7,7.53,8.09,2.25,8.44,4.89,2.42,3.13
TCGAGTAGGTTACGGGGGCATTTAGGGATGAAGA,2.32,3.47,2.58,2.03,2.73,4.01,1.4,3.52
CCTGCTAGGTCATGGTCAGGTAATCTACAGTATG,3.22,4.26,4.73,1.77,3.01,3.55,1.97,0.414
TCTAGTAGGTTACGGGGGCATTCAGGGATGAAGA,2.73,3.98,3.21,2.95,3.28,4.01,2.2,3.82
CCGAGTAGGTTACGAGGGGGCATTCGGTGCGAAT,2.06,3.04,2.32,0.865,2.22,3.76,0.298,3.61
CTATGTAGGTTAAGGGGATCATTCAGTTTGAAAG,0.917,0.82,0.66,0.605,1.12,0.96,0.136,0.834
CTATGTAGGTTAAGGGGGTCATACAGTTTGAAAG,3.95,5.39,4.06,2.32,6.26,4,2,5.41
CCTACTGGGCCACTCAGAGGTCATTGATCATATG,4.26,4.46,3.39,0.734,4.43,3.41,1.71,2.75
